# Source: PubChem BioAssay (National Center for Advancing Translational Sciences (NCATS))
# MCF10A rerep = inducers of DNA re-replication in MCF 10A breast cells; MCF 10A DNA re-replication, Hoechst nuclear intensity, 48 h; Potency, µM (doses to about 46.1 µM), inactives show top-dose activity, positive = re-replication, usual class: activators; hit rate 2.9% among 350,000; further: potency means the concentration at half of the fitted maximal effect; % of control where 0% means no effect; nearly all actives have a fitted effect of over 50% in size
# KB-V1 cytotox = kills drug-selected multidrug resistant KB-V1 cells | KB-V1 MDR cells viability, CellTiter-Glo, 72 h | Potency, µM (doses to about 46.1 µM), most hits filed as cytotoxic | hit rate 3.4% among 400,000; further: potency means the concentration at half of the fitted maximal effect; on the % scale 0 is the no-effect control and ±100 the full control effect; nearly all actives have a fitted effect of over 60% in size
#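 Compound-treated KB-V1 multidrug-resistant cells, 72 h, 37 degrees C; viability by CellTiter-Glo. Fitted qHTS curves give the values.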
# Giardia killer = Giardia lamblia killing. Giardia lamblia trophozoite viability. activity change, % at 7.66 µM, hits read low. hit rate 0.15% among 340,000; in the data active means activity change below about -80%; inconclusive means between about -30% and that limit;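 further: parasites exposed to compound for two days anaerobically before the ATP read; on the % scale 0 is the no-effect control and ±100 the full control effect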
#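 Luminescent ATP signal served as the viability read-out, measured 15-30 min after adding ATP detection reagent to trophozoites that had been incubated with compounds for 48 hrs at 37 deg C anaerobically at 100 cells/well.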
# ASM inhibitor = inhibitors of human secretory acid sphingomyelinase | hit rate 0.006% among 340,000 | P17405 | placental ASM, HMU-PC fluorogenic substrate, 60 min | Potency, µM (top dose mostly 57.5 µM), inactives show at the top dose activity change, negative = inhibition, most hits filed as inhibitors; further: potency means the concentration at half of the fitted maximal effect
# Target sequence (P17405 47-631 limits assumed): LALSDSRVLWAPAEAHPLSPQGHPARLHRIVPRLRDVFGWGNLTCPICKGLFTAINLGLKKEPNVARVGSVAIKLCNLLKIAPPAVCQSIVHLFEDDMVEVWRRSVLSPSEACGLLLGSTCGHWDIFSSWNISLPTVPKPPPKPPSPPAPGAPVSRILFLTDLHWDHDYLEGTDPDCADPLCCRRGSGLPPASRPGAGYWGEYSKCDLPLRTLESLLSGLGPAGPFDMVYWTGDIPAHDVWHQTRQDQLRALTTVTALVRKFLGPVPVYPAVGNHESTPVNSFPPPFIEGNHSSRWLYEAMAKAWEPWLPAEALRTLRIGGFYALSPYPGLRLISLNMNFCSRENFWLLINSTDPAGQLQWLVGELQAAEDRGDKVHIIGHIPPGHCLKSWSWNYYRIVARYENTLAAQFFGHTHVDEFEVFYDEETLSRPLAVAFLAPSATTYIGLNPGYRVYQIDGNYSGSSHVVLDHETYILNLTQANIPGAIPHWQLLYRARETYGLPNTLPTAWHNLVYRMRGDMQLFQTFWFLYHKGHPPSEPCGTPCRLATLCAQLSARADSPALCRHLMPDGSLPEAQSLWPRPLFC
#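 Steps: dispense placental human ASM, pin compound, wait 10 min at room temperature, add HMU-PC0 substrate at 9 uM final, incubate 60 min at 37 °C, add stop solution raising pH to 10, read fluorescence.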
# KB-3-1 tox = kills parental KB-3-1 adenocarcinoma cells. AID 1347075. hit rate 1.4% among 400,000. Potency, µM (highest dose often 46.1 µM), hits mostly cytotoxic. KB-3-1 viability, CellTiter-Glo ATP luminescence, 72 h; further: potency means the concentration at half of the fitted maximal effect; on the % scale 0 is the no-effect control and ±100 the full control effect; nearly all actives have a fitted effect of over 60% in size
#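 Here the drug-naive KB-3-1 line serves as comparator for MDR sub-line selectivity; cells received compound titrations, 72 h at 37 °C, then CellTiter-Glo readout.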
# SW480 rerep = DNA re-replication induction in SW480 cells; SW480 DNA re-replication, Hoechst DNA content imaging, 48 h; Potency, µM (doses to about 46.1 µM), for inactives: at the top dose re-replication activation, hits mostly activators; hit rate 1.8% among 340,000; AID 624297; further: potency means the concentration at half of the fitted maximal effect; % of control where 0% means no effect; nearly all actives have a fitted effect of over 55% in size
#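 Hoechst fluorescence of nuclei (405 nm excitation, 500-530 nm emission) measured by plate-scanning imager after 48 hr compound exposure at 37 C; re-replication scored as increased number of nuclei with elevated intensity.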
# Numbers without * were called inactive; i = inactive; ? = inconclusive; · = not tested or not shown; ! = not active in a repeat. Hits are enriched below; roughly 6.9% of the tested compounds scored in any of these assays. Unless noted, the call rests on the fitted dose curve; in most records, active means well fitted curve in the direction sought with a large enough effect; inconclusive means small, poorly fitted or top-dose-only effect, or another doubt; inactive means no such curve, though single readings can be large; an effect the other way counts as inactive or inconclusive.
SMILES,MCF10A rerep,KB-V1 cytotox,Giardia killer,ASM inhibitor,KB-3-1 tox,SW480 rerep
Cc1ccc2[nH]c(=O)c(CN(CCO)Cc3nnnn3Cc3ccco3)cc2c1,·,?,-6,·,?,·
COc1ccc(C2C=C3CNS(=O)(=O)C3CC2OC(=O)c2ccc(C(F)(F)F)cc2)cc1 (centres undefined),·,·,-9,·,·,·
CC1CCCN(c2nc(NCc3ccco3)nc(N)c2[N+](=O)[O-])C1 (centres undefined),23%,15µM*,-4,-8%,i,·
O=c1n(-c2ccccc2)c(=O)n2n1CCC2,-14%,i,2,-2%,i,-2%
O=c1c2cc(F)ccc2sn1-c1ccccc1,?,i,-8,0%,?,?
CCN(C(=O)COc1ccc2ccc(=O)oc2c1)C1CCCCC1,0%,18µM*,11,9%,i,-6%
COc1ccc(C2CC(=O)Oc3c(C(CCN4CCCC(C)C4)c4cc(OC)c(OC)c(OC)c4)c(OC)cc(OC)c32)cc1 (centres undefined),·,·,-5,·,·,·
Cn1nc(CC(=O)Nc2ccc3c(c2)OCCO3)c2ccccc2c1=O,-4%,i,-1,0%,?,-3%
ClCCn1cnc2c(SCc3ccccc3)ncnc21,16%,6.5µM*,-26,-4%,4.1µM*,?
O=C(NCc1ccccc1F)C1CCCN(C(=O)NC2CCCCC2)C1 (centres undefined),12%,21µM*,29,3%,i,-2%
COC(=O)CNC(c1ccccc1)c1cc(Br)ccc1NC(=O)CNC(=O)OCc1ccccc1 (centres undefined),?,?,-17,-1%,i,11%
CCC(C)NC(=O)C1CCN(S(=O)(=O)c2cc([N+](=O)[O-])ccc2Cl)CC1 (centres undefined),16%,i,?,-1%,i,-18%
O=C(Cc1cccs1)Nc1nc2c(s1)CCCC2,?,12µM*,-12,-4%,?,5%
COc1ccc2c(n1)Sc1nc3ccccc3nc1N2,21µM*,i,4,-6%,i,?
CN1CCc2c(sc3nc(SCC(N)=O)n(-c4ccc(Cl)cc4)c(=O)c23)C1,16µM*,i,29,29%,i,?
Cn1c(CN2CCCCC2)nc2cc(NC(=O)c3cccc(Br)c3)ccc21,?,?,-4,11%,18µM*!,17%
C[C@@H]1CN([C@H](C)CO)C(=O)c2cc(NC(=O)Cc3ccccc3)ccc2O[C@H]1CN(C)Cc1ccc(Oc2ccccc2)cc1,16µM*,?,4,-2%,?,?
Cc1cccc(CNC(=O)CN2C(=O)CSc3c2c(C)nn3-c2ccccc2)c1,·,i,·,·,i,·
O=C1CN(C(=O)c2ccccc2)c2ccccc2N1,-1%,i,7,-2%,i,-8%
CCOc1cc(C(=O)Nc2cc(C)ccc2OC)ccc1OCC(=O)N1CCCCC1,-35%,7.3µM*,-2,8%,i,-147%
O=C(Cc1ccccc1[N+](=O)[O-])Nc1nccs1,2%,i,1,6%,i,2.9µM*
COC(=O)c1sc(N)c(C(=O)OC)c1COC(=O)c1c(C)noc1C,9.2µM*,5.2µM*,3,1%,5.2µM*,2.9µM*
O=C(c1cccn2c(=O)c3cc(Br)ccc3nc12)N1CCN(c2ccccn2)CC1,4%,i,15,41%,i,1%
COc1ccc(-c2nc3c(c(=O)[nH]c(=O)n3Cc3ccccc3)n2C)cc1,-1%,i,-9,5%,i,-7%
Cc1ccc(-n2c(C)cc(C(=O)CSc3n[nH]c(N)n3)c2C)cc1,13%,i,-25,-1%,21µM*,-23%
SMILES,MCF10A rerep,KB-V1 cytotox,Giardia killer,ASM inhibitor,KB-3-1 tox,SW480 rerep
CC(C)Nc1nc(N)c(C(=O)C23CC4CC(CC(C4)C2)C3)s1,23µM*,i,3,-2%,i,21%
COc1ccc(OC)c(NS(=O)(=O)c2ccc(N3CCCC3=O)cc2)c1,?,2.1µM*,9,0%,0.82µM*,0.82µM*
COc1ccc(C2c3[nH]c4ccc(OC)cc4c3CCN2C(=O)Nc2ccccc2)cc1 (centres undefined),·,?,·,·,10µM*,·
Cc1ccccc1NNC(N)=S,1%,i,-8,1%,i,-4%
O=C(/C=C/c1ccccc1)NC(=S)Nc1ccc2c3c(cccc13)CC2,?,i,8,-1%,4.1µM*,-2%
CCOC(=O)c1c(C)nc2sc3c(=O)n(-c4ccc(C(C)=O)cc4)cnc3c2c1-c1ccc(OC)cc1,-5%,i,8,-7%,i,-8%
COc1ccc(CCCC(=O)N/N=C/c2ccccc2OC)cc1,-10%,i,-11,-14%,i,-3%
C[n+]1ccc(C(c2c[nH]c3ccccc23)c2cc[n+](C)c3ccccc23)c2ccccc21,·,i,·,·,1.5µM*,·
O=C(O)COc1ccc2oc3c(c2c1)CCCC3,2.1µM*,i,-8,4%,i,-25%
CCCCN(CC)C(=O)Cc1ccccc1OC,14%,?,21,2%,i,1%
CC1(C)CC1C(=O)N/C(=C/CCCCSCC(N)C(=O)O)C(=O)O (centres undefined),5%,·,·,·,·,1%
CCCn1c(CN2CCN(C(=O)OCC)CC2)nc2cc([N+](=O)[O-])ccc21,9%,?,10,0%,i,-2%
CC1(C)CC(NC(=O)c2coc(=O)c(Br)c2)CC(C)(C)N1,18µM*,i,-3,352%,16µM*,?
CC(=O)c1ccc(NC(=O)Nc2sc3nc4n(c(=O)c3c2C)CCC(C)CC4)cc1 (centres undefined),·,?,·,·,i,·
CCC(C(=O)NCC1CCCO1)N(Cc1ccccc1)C(=O)CNS(=O)(=O)c1ccccc1 (centres undefined),-3%,i,13,-1%,i,-4%
CCOC(=O)c1[nH]c2ccccc2c1NC(=O)c1ccccc1OCC,·,?,·,·,1.6µM*,·
COc1cccc(NC(=O)c2ccccc2)c1,-17%,i,-12,0%,i,-3%
Cc1ccc(-c2nnc(Nc3ccc(O)cc3)c3ccccc23)cc1S(=O)(=O)N1CCN(C)CC1,·,i,·,·,i,·
CC(C)(C)c1cc(C(=O)NNc2cc(C(F)(F)F)ccc2Cl)n(Cc2ccccc2)n1,21µM*,?,11,-15%,?,5%
